The text below walks through data of PubChem BioAssay (NCATS).

Molecules are shown by their SMILES. Calls of active or inactive are those of the source. A call without a number means that no potency is given here. Calls come from the whole dose curve; as a rule, active = well fitted inhibition curve with a large enough effect; inconclusive = small, poorly fitted or top-dose-only effect; inactive = no such curve, though single readings can be large or run the other way.

Chain of Single-stranded DNA cytosine deaminase (Homo sapiens) (Q9GZX7 whole entry, looked up): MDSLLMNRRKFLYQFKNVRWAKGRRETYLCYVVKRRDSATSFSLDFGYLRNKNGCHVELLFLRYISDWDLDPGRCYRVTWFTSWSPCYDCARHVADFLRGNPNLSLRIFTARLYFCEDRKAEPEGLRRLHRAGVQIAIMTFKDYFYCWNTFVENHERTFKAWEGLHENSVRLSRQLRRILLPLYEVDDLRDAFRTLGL

The target in this assay is Single-stranded DNA cytosine deaminase (Homo sapiens) (UniProt Q9GZX7). The assay is described as follows: Validation qHTS assay for inhibitors of Activation Induced Cytidine Deaminase (AID): AID signal (AID 1347429). The note with it: Recombinant AID, FRET ssDNA deamination with UDG, fluorescence; series mostly up to 115 µM. The source says:
Assay Provider (PI) Patricia Gearhart Ph.D. National Institute on Aging National Institute of Health (NIH), Bethesda, MD Assay Provider (PI) Rahul Kohli Ph.D. Perelman School of Medicine University of Pennsylvania, Philadelphia, PA Activation-Induced Deaminase (AID) is a cytosine deaminase which converts cytosine into uracil within stretches of ssDNA. The presence of uracil in DNA initiates a cascade of mutagenic DNA repair to introduce point mutations and DNA double strand breaks. Specific targeting of AID to the immunoglobulin heavy chain loci (Igh) promotes mutagenesis in the antibody variable region for somatic hypermutation (SHM) or switch regions leading to class switch recombination (CSR). However, AID also plays a role in accumulating unnecessary mutations across the genome. Mis-targeting of AID results in the initiation of tumor development and leads to greater drug resistance among cancer cells when continually expressed. To identify an AID inhibitor, a small molecule library will be screened in collaboration with NCATS core facility at NIH. To confirm biological function, inhibitors will be examined in an in vitro murine B-cell activation assay and subsequent secondary validation screens. Top molecules will be further screened to identify inhibitory efficacy against a wild type primary splenocytes assay. Using these approaches, we hope to identify a small molecule with great efficacy and low toxicity for use as a molecular probe to further characterize AID's intricacies, or even as a therapeutic. A FRET based analysis of cytosine deamination, was developed to identify potential inhibitors of AID catalytic activity. This screen has two signal output, Read 1 evaluates the AID inhibition response. The second readout (Read 2) evaluates UDG response and is uses as a counterscreen to exclude false positive inhibitors. Inhibition in AID and inactivity in the UDG signal is the desired outcome for this assay.
PROTOCOL TABLE SEQUENCE No. (e.g., 1, 2, 3, etc.); […] (e.g., Cells, Incubation, Reagent, etc.); VALUE; DESCRIPTION 1a; Reagent; 3 uL; [4/3x] […] 250 nM DJC20 / 250 nM DJC23 [Substrate] 5; Time; 4 hr; incubation at room temperature 6; Reagent; 4 uL; [2x] 250 mM NaOH 7; Time; 15 sec; centrifuge at 1000 rpm 8; Time; 30 min; incubation at room temperature 9a; Detection; fluorescence (Read 1: AID); EnVision (PerkinElmer) plate reader, 540 excitation and 590 emission filters 9b; Detection; fluorescence (Read 2: UDG); EnVision (PerkinElmer) plate reader, 560 excitation and 665 emission filters NOTES (numbers refer to sequence above) 1a; Reagents were dispensed in a medium-binding black solid-bottom Greiner plates (789176F) using a BioRptr liquid dispenser. Dispense 3 uL of [4/3x] 1 uM AID (provided by Kohli lab) and [4/3x] 2 U/mL UDG (NEB M0280L) into columns 1, 2, 5 to 48. 1b; Dispense 3 uL of [4/3x] 2 U/mL UDG into column 3. 1c; Dispense 3 uL of [4/3x] 1 uM AID into column 4. 2a; Compound ([…] [uM] (0.64; 3.2; 16; 80; 400; 2,000; 10,000; 20,000) double pin-transferred (Dip Factor = 2) using the Kalypsys (Wako USA) pintool equipped with a 1536 pinhead for a final concentration range of 7.32 nM - 114 uM. 2b; 10 mM Aurintricarboxylic Acid (Sigma A1895) (ATA, 8-point, n = 2, 1:2.5 dilution in column 2) double pin-transferred (Dip Factor = 2) using the Kalypsys (Wako USA) pintool equipped with a 1536 pinhead for a [final] range of 186 nM - 114 uM. 3; Room temperature incubation. 4; Dispense 1 uL of substrate mixture from the Kohli lab [4x] […] DJC20 and [4x] 250 nM DJC23 into columns 1 to 48 . 5; Room temperature incubation. 6; Dispense 4 uL of substrate mixture [2x] 250 mM NaOH into columns 1 to 48. 7; Centrifugation step to remove bubbles. 8; Room temperature incubation 9a; Fluorescence signal (column label AID) was read using the EnVision plate reader. Excitation filter = 540(8) nm, barcode = 311; Emission filter = 590(20) nm, barcode = 217; Mirror = D555, barcode = 405. […]
As for `NCCNS(=O)(=O)c1cccc2c(Cl)cccc12`, the Potency entry was “inactive”.

In the case of `C[C@H]1CC2C3CCC4=CC(=O)C=C[C@]4(C)[C@@]3(Cl)[C@@H](O)C[C@]2(C)[C@@]1(O)C(=O)CO` (stereo not given in full), the Potency entry is “inactive”.

Take `Nc1nc2c(nc(Br)n2C2OC3COP(=O)(O)O[C@@H]3C2O)c(=O)[nH]1` (stereo not given in full): the Potency entry was “inactive”.

As to `NC(=O)CNCCC(c1ccccc1)c1ccccc1`, the Potency result is “inactive”.

For `C[C@](Cc1ccc(O)c(O)c1)(NN)C(=O)O`, the Potency result is “inactive”.

Turning to `C=CCN1CCc2c(cc(O)c(O)c2Cl)C(c2ccccc2)C1` (stereo not given), the Potency result is “inactive”.

In the case of `Cc1nc(N=Nc2cc(S(=O)(=O)O)c3cc([N+](=O)[O-])cc(S(=O)(=O)O)c3c2)c(COP(=O)(O)O)c(C=O)c1O`, the Potency result is “inactive”.

On to `COc1cc(C(O)CO)ccc1O` (stereo not given), for which the Potency entry is “inactive”.

Turning to `O[Si](CCCN1CCCCC1)(c1ccc(F)cc1)C1CCCCC1` (stereo not given), the Potency result is “inactive”.

Take `C/C(=C\c1ccc(C(=O)O)cc1)c1ccc2c(c1)C(C)(C)CCC2(C)C`: the Potency entry is “inactive”.

Take `NC(Cc1cccc(-c2ccccc2CP(=O)(O)O)c1)C(=O)O` (stereo not given): the Potency entry was “inactive”.

Consider `NC(N)=N[C@@H](CCC(=O)O)C(=O)O`, for which the Potency entry was “inactive”.

For `CNc1ncnc2c1ncn2[C@H]1C[C@H](OP(=O)(O)O)[C@@H](COP(=O)(O)O)O1`, the Potency result is “inactive”.

Turning to `CC(C)Cn1c(=O)n(C)c(=O)c2[nH]cnc21`, the Potency result was “inactive”.

Consider `COc1ccc(C(=O)NCc2cccnc2)cc1C(=O)NCc1cccnc1`, for which the Potency entry is “inactive”.

Consider `N[C@@H](CCC(=O)N[C@H](CSN=O)C(=O)NCC(=O)O)C(=O)O`, for which the Potency entry is “inactive”.

On to `COc1ccccc1N1CCN(CCCNc2c(C)c(=O)n(C)c(=O)n2C)CC1`, for which the Potency result was “inactive”.

For the compound `c1ccc2c(c1)CC(N1CCN(c3cccc4c3OCCO4)CC1)C2`, the Potency entry is “inactive”.

Consider `O=C(N[C@@H](Cc1ccccc1)C(=O)CCl)OCc1ccccc1`, for which the Potency entry was “inactive”.

For `O=C1C2C=CC=CC2=NC(=S)N1CCN1CCC(=C(c2ccc(F)cc2)c2ccc(F)cc2)CC1` (stereo not given), the Potency result was “inactive”.

As to `NCCCCN`, the Potency entry is “inactive”.

As for `NCC(O)C1CCCCCCC1` (stereo not given), the Potency entry was “inactive”.

In the case of `NCCCNCCCCNCCCN`, the Potency result is “inactive”.

Regarding `O=C(c1ccc2c(c1)OCCO2)N1CCCCC1`, the Potency result is “inactive”.

`NCC(O)(CS(=O)(=O)O)c1ccc(Cl)cc1` (stereo not given): the Potency result was “inactive”.

For the compound `Cc1nc2c(OCc3ccccc3)cccn2c1CC#N`, the Potency entry was “inactive”.

For the compound `NS(=O)(=O)c1cccc2c1c([N+](=O)[O-])cc1nc(O)c(O)nc12`, the Potency result is “inactive”.

With `CC1=C(C(=O)O)N2C(=O)[C@@H](NC(=O)C(N)C3=CCC=CC3)[C@H]2SC1` (stereo not given in full), the Potency entry is “inactive”.

For `OC[C@H]1O[C@H](n2cnc3c(N[C@H]4CCC[C@@H]4O)ncnc32)[C@H](O)[C@@H]1O`, the Potency result was “inactive”.

Consider `CCCOC(=O)c1c(-c2ccccc2)nc(CC)c(C(=O)SCC)c1CCC`, for which the Potency entry is “inactive”.

As to `CCCn1c(=O)c2c(ncn2C)n(CCC)c1=O`, the Potency entry was “inactive”.

Consider `OC[C@H]1O[C@@H](n2cnc3cncnc32)[C@H](O)[C@@H]1O`, for which the Potency result is “inactive”.

With `CC#CCOC(=O)c1c(C)nc2sc3c(c2c1N)CCC(O)C3` (stereo not given), the Potency entry was “inactive”.

Regarding `O=c1[nH]c(=O)c2nc3ccccc3nc2[nH]1`, the Potency entry was “inactive”.

In the case of `COc1ccc(NC(=O)c2ccc(-c3ccc(-c4noc(C)n4)cc3C)cc2)cc1N1CCN(C)CC1`, the Potency entry was “inactive”.

Regarding `COc1cc(C(O)C(=O)O)ccc1O` (stereo not given), the Potency entry was “inactive”.

As for `NC(N)=NC(N)=Nc1ccccc1`, the Potency result was “inactive”.

Regarding `O=c1[nH]c(=S)[nH]c(-c2ccccc2)c1Cc1c(O)ccc2ccccc12`, the Potency result was “inactive”.

In the case of `N=C(N)c1ccccc1`, the Potency entry was “inactive”.

Consider `Cn1c(=O)c2[nH]c(-c3ccc(S(=O)(=O)O)cc3)nc2n(C)c1=O`, for which the Potency result was “inactive”.
